What all share (settings): mRNA level, 48 h; actives raise or lower the signal
Read-out in assay [1]: Alkaline Phosphatase, Placental (ALPP) gene, ALPP (gene 250)
The assay is described as follows: LTEA_HepaRG_ALPP: Life Technologies and Expression Analysis (LTEA) Assay for Alkaline Phosphatase, Placental (ALPP) gene using HepaRG (AID 2283468).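 On AC50: differentiated human HepaRG liver cells in serum-free induction medium.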 Put shortly: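 ALPP transcript level, measured by qRT-PCR and normalized to three housekeeping genes (ACTB, GAPDH, POLR2A), after 48 h dosing of differentiated HepaRG in serum-free induction medium. Top concentration 100 uM with half-log dilutions (8 points, 0.5% DMSO, duplicates); bidirectional fitting relative to DMSO.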

Read-out in assay [2]: Bcl-2 (BAD) gene, BAD (gene 572)
The assay can be described thus: LTEA_HepaRG_BAD: Life Technologies and Expression Analysis (LTEA) Assay for Bcl-2 (BAD) gene using HepaRG (AID 2283469). Put shortly:
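Read-out: qRT-PCR of BAD mRNA, normalized to three housekeeping genes. Human HepaRG cultures got 48 h chemical exposure in 0.5% DMSO, duplicate eight-point half-log series topping at 100 uM. Gain or loss of signal fitted versus DMSO vehicle.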

Read-out in assay [3]: Bcl-2 (BAX) gene, BAX (gene 581)
The assay can be described thus: LTEA_HepaRG_BAX: Life Technologies and Expression Analysis (LTEA) Assay for Bcl-2 (BAX) gene using HepaRG (AID 2283470). Put shortly:
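Gene expression measured by Fluidigm qRT-PCR with three housekeeping genes for normalisation. HepaRG cells, plated 48 h beforehand, treated 48 h at up to 100 uM (8-point, half-log) in 0.5% DMSO. Bidirectional fitting versus DMSO.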

Read-out in assay [4]: adenosine kinase (ADK) gene, ADK (gene 132)
The assay is described as follows: LTEA_HepaRG_ADK: Life Technologies and Expression Analysis (LTEA) Assay for adenosine kinase (ADK) gene using HepaRG (AID 2283471). Put shortly: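 Read-out is ADK transcript level measured by qRT-PCR and normalised to three housekeeping genes. Cells are human HepaRG, dosed for 48 h at up to 100 uM in 0.5% DMSO. Gain or loss of signal is fitted against DMSO controls.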

Read-out in assay [5]: Alpha-fetoprotein (AFP) gene, AFP (gene 174)
The assay is described as follows: LTEA_HepaRG_AFP: Life Technologies and Expression Analysis (LTEA) Assay for Alpha-fetoprotein (AFP) gene using HepaRG (AID 2283472). In short, it runs like this: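 AFP transcript measured by TaqMan qRT-PCR with three housekeeping genes for normalization, after 48 h chemical treatment of HepaRG cells (top 100 uM, half-log steps, 0.5% DMSO). Gain or loss fitted against vehicle.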

Read-out in assay [6]: BCL2L11 (gene 10018)
The assay can be described thus: LTEA_HepaRG_BCL2L11: Life Technologies and Expression Analysis (LTEA) Assay for Bcl-2 (BCL2L11) gene using HepaRG (AID 2283473). In short, it runs like this: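 BCL2L11 transcript levels are measured by Fluidigm qRT-PCR, normalized to three housekeeping genes. HepaRG cultures were plated 48 h, then treated 48 h with test chemical (top 100 uM, half-log, 0.5% DMSO vehicle); curves were fitted bidirectionally against DMSO.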

Read-out in assay [7]: Apoptosis regulator Bcl-2 (Homo sapiens) (UniProt P10415)
The assay can be described thus: LTEA_HepaRG_BCL2: Life Technologies and Expression Analysis (LTEA) Assay for Bcl-2 gene using HepaRG (AID 2283475). Put shortly:
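qRT-PCR of BCL2 transcript, normalized to three housekeeping genes (ACTB, GAPDH, POLR2A), after 48 h chemical exposure of HepaRG cells; concentrations top 100 uM with half-log dilutions, 0.5% DMSO vehicle, duplicates; changes up or down fitted relative to vehicle.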

Read-out in assay [8]: Bcl-2 (BID) gene, BID (gene 637)
The assay is described as follows: LTEA_HepaRG_BID: Life Technologies and Expression Analysis (LTEA) Assay for Bcl-2 (BID) gene using HepaRG (AID 2283476). In short, it runs like this:
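Duplicate 48 h treatments of HepaRG cells in serum-free induction medium spanned 100 uM downward in half-log steps, 0.5% DMSO. Transcript change quantified by qRT-PCR against three housekeeping genes, fitted up or down versus DMSO.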

Read-out in assay [9]: Caspase-3 (Homo sapiens) (UniProt P42574)
The assay can be described thus: LTEA_HepaRG_CASP3: Life Technologies and Expression Analysis (LTEA) Assay for cysteine-aspartic acid protease (CASP3) using HepaRG (AID 2283477). Put shortly:
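Expression of CASP3 was quantified by TaqMan qRT-PCR against three housekeeping genes (ACTB, GAPDH, POLR2A), bidirectionally versus 0.5% DMSO. HepaRG cultures received compounds in duplicate, top 100 uM with half-log steps, for 48 h in serum-free induction medium.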

Read-out in assay [10]: Cytochrome P450 (CYP24A1), CYP24A1 (gene 1591)
The assay can be described thus: LTEA_HepaRG_CYP24A1: Life Technologies and Expression Analysis (LTEA) Assay for Cytochrome P450 (CYP24A1) using HepaRG (AID 2283478). In short, it runs like this: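 mRNA of CYP24A1 quantified by TaqMan qRT-PCR (ACTB/GAPDH/POLR2A normalization) after 48 h chemical exposure of HepaRG cells, top concentration 100 uM, half-log steps, 0.5% DMSO vehicle, duplicates. Curves fitted bidirectionally against DMSO baseline.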

Read-out in assay [11]: Cytochrome P450 (CYP1A2), CYP1A2 (gene 1544)
The assay can be described thus: LTEA_HepaRG_CYP1A2: Life Technologies and Expression Analysis (LTEA) Assay for Cytochrome P450 (CYP1A2) using HepaRG (AID 2283479). In short, it runs like this:
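CYP1A2 transcript measured by TaqMan qRT-PCR against three housekeeping genes after 48-hour chemical exposure of HepaRG cells. Eight-point half-log series topping at 100 uM in 0.5% DMSO, duplicates; gain or loss fitted relative to vehicle.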

Read-out in assay [12]: cysteine-aspartic acid protease (CASP8), CASP8 (gene 841)
The assay is described as follows: LTEA_HepaRG_CASP8: Life Technologies and Expression Analysis (LTEA) Assay for cysteine-aspartic acid protease (CASP8) using HepaRG (AID 2283480). In short, it runs like this:
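CASP8 transcript measured by TaqMan qRT-PCR with ACTB/GAPDH/POLR2A normalization, after 48 h chemical exposure of HepaRG cells in serum-free induction medium. Eight concentrations, top 100 uM, half-log steps, 0.5% DMSO vehicle; fits in both directions versus DMSO.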

Read-out in assay [13]: Cytochrome P450 (CYP2B6), CYP2B6 (gene 1555)
The assay is described as follows: LTEA_HepaRG_CYP2B6: Life Technologies and Expression Analysis (LTEA) Assay for Cytochrome P450 (CYP2B6) using HepaRG (AID 2283481). In short, it runs like this:
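CYP2B6 transcript level quantified by qRT-PCR against three housekeeping genes, fitted bidirectionally relative to DMSO. HepaRG cultures received chemicals for 48 h, 8-point half-log series from 100 uM in 0.5% DMSO, duplicate wells, serum-free induction medium.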

Read-out in assay [14]: Cytochrome P450 2C19 (Homo sapiens) (UniProt P33261)
The assay can be described thus: LTEA_HepaRG_CYP2C19: Life Technologies and Expression Analysis (LTEA) Assay for CYP2C19 using HepaRG (AID 2283482). In short, it runs like this:
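CYP2C19 transcript levels by qRT-PCR, normalized to three housekeeping genes, in HepaRG cells after 48 h chemical exposure. Eight-point half-log series topping at 100 uM, 0.5% DMSO vehicle. Increases and decreases both fitted against DMSO.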

Read-out in assay [15]: CYP2C8 (gene 1558)
The assay is described as follows: LTEA_HepaRG_CYP2C8: Life Technologies and Expression Analysis (LTEA) Assay for CYP2C8 using HepaRG (AID 2283483). Put shortly: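 CYP2C8 expression measured by TaqMan qRT-PCR and normalized to three housekeeping genes. HepaRG cultures were treated for 48 h with an eight-point half-log series topping at 100 uM, vehicle 0.5% DMSO, duplicates; fitted both directions against DMSO.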

Read-out in assay [16]: CYP2C9 (gene 1559)
The assay can be described thus: LTEA_HepaRG_CYP2C9: Life Technologies and Expression Analysis (LTEA) Assay for CYP2C9 using HepaRG (AID 2283484). In short, it runs like this:
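CYP2C9 transcript level, quantified by TaqMan qRT-PCR against three housekeeping genes, was fitted bidirectionally relative to 0.5% DMSO. HepaRG cultures were treated 48 h, in duplicate, at eight half-log concentrations topping at 100 uM.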

Read-out in assay [17]: CYP2E1 (gene 1571)
The assay is described as follows: LTEA_HepaRG_CYP2E1: Life Technologies and Expression Analysis (LTEA) Assay for CYP2E1 using HepaRG (AID 2283485). Put shortly: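 CYP2E1 transcript measured by Fluidigm qRT-PCR against three housekeeping genes in human HepaRG cells treated 48 h (top 100 uM, half-log steps, 0.5% DMSO vehicle). Gain or loss fitted relative to DMSO baseline.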

Read-out in assay [18]: CYP4A11 (gene 1579)
The assay is described as follows: LTEA_HepaRG_CYP4A11: Life Technologies and Expression Analysis (LTEA) Assay for CYP4A11 using HepaRG (AID 2283486). Put shortly: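 Readout is CYP4A11 transcript level by qRT-PCR, normalized to three housekeeping genes and fitted bidirectionally against 0.5% DMSO. Human HepaRG cells were treated 48 h, in duplicate, with an 8-point half-log series topping at 100 uM.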

Read-out in assay [19]: Cytochrome P450 3A4 (Homo sapiens) (UniProt P08684)
The assay is described as follows: LTEA_HepaRG_CYP3A4: Life Technologies and Expression Analysis (LTEA) Assay for CYP3A4 using HepaRG (AID 2283487). Put shortly: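 HepaRG, 48 h exposure, 8-pt CRC from 100 uM (half-log), 0.5% DMSO, duplicates; serum-free induction medium. Readout: CYP3A4 mRNA, qRT-PCR, ACTB/GAPDH/POLR2A normalization. Bidirectional fit vs DMSO.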

Activity calls are given as the source filed them. How the source made its calls: active means hit-call score of the fitted dose curve at least 0.9, where 1 is the maximum; inactive means score below 0.9.

Cytochrome P450 2C19 (Homo sapiens), sequence (P33261 whole entry, looked up): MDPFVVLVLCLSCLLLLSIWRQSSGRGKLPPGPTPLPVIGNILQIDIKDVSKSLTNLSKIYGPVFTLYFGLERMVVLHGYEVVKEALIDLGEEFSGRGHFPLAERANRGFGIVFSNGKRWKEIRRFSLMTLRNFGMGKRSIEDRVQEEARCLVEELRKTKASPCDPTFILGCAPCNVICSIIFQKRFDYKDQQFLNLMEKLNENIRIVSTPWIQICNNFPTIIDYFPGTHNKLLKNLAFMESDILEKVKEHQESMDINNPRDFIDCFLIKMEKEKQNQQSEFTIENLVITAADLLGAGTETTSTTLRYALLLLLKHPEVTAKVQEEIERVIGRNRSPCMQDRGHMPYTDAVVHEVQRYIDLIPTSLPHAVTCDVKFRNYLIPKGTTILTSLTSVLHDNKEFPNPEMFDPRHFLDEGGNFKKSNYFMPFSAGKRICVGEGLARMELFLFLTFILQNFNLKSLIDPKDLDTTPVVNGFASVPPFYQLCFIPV
Apoptosis regulator Bcl-2 (Homo sapiens), sequence (P10415 whole entry, looked up): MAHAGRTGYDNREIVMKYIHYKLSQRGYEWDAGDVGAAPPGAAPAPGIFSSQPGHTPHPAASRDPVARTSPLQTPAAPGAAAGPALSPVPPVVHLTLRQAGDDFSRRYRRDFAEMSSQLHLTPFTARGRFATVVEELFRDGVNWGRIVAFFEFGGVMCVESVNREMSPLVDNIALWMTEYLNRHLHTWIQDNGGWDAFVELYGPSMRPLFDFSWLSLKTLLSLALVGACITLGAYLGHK
Caspase-3 (Homo sapiens), sequence (P42574 whole entry, looked up): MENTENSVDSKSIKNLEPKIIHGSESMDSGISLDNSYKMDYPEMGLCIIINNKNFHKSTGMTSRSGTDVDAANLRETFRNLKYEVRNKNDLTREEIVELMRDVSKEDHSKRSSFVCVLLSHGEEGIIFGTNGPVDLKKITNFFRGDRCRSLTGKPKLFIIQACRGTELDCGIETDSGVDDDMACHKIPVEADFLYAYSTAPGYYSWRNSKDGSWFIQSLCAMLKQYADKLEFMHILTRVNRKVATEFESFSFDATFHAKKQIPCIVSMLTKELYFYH
Cytochrome P450 3A4 (Homo sapiens), sequence (P08684 whole entry, looked up): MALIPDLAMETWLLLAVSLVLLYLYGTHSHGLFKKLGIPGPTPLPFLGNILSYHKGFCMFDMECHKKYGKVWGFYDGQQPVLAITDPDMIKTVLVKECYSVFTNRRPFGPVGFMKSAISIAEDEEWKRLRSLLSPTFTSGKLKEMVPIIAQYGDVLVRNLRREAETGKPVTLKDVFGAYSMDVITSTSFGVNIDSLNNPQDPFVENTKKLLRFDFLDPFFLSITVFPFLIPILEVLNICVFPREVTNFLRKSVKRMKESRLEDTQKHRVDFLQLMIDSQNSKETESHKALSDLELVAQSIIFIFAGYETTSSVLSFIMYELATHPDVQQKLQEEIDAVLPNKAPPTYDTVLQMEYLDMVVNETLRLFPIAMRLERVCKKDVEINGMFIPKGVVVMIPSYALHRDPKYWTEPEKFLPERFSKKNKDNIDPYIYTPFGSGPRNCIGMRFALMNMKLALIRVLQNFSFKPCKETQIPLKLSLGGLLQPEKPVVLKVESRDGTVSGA

As for `C#CCOS(=O)OC1CCCCC1Oc1ccc(C(C)(C)C)cc1` (stereo unspecified), the compound was classed as inactive in assay [1], in [2], in assay [3], in assay [6], in assay [10] and in assay [11]. Besides, the AC50 in [4] is 30.1 µM (active); in assay [5] it was 29.5 µM (active); in [7], 81.7 µM (active); in assay [8], 11.4 µM (active); in [9] it was 29 µM (active); in [12] it was 31.3 µM (active). Moreover, the AC50 in [13] is 26.6 µM (active); in assay [14] it was 26.3 µM (active); in assay [15], 29.9 µM (active); in assay [16], 25.6 µM (active); in assay [17], 22.6 µM (active); in assay [18] it was 25.9 µM (active). Besides, in [19], the AC50 was 28.8 µM (active).
Consider `CC(C)Oc1cc(-n2nc(C(C)(C)C)oc2=O)c(Cl)cc1Cl`, for which the AC50 in assay [1] was 69.8 µM (active); in [5], 47.2 µM (active); in [7], 81.1 µM (active); in [13], 90.5 µM (active); in assay [14] it was 1.44 µM (active); in assay [15] it was 86.3 µM (active). Besides, the AC50 in assay [16] is 82.3 µM (active); in assay [17], 30.8 µM (active); in assay [18] it was 45.6 µM (active); in [19] it was 1.04 µM (active). The result in [2], in assay [3], in assay [4], in [6], in assay [8] and in assay [9] was inactive. Besides, the outcome in assay [10] and in [12] was inactive.
On to `CCCCNC(=O)OCC#CI`, for which the half-maximal activity concentration (AC50) was 9.92 µM (active) in assay [1]; 50 µM (active) in [4]; 31.1 µM (active) in [11]; 30.6 µM (active) in assay [13]; 50 µM (active) in assay [14]; 50 µM (active) in assay [15]. Besides, the AC50 in assay [16] was 21.5 µM (active). In addition, the compound was called inactive in assay [2], in assay [3], in assay [5], in [6], in assay [7] and in [8]. The compound was called inactive in assay [9], in assay [10], in assay [12], in [17], in assay [18] and in assay [19].
